In ChEMBL document CHEMBL4513216, “Probing the Open Global Health Chemical Diversity Library for Multistage-Active Starting Points for Next-Generation Antimalarials” (ACS Infect Dis, 2020):
Hit rate of the full screen: of about 69,000 compounds, about 8,600 (12%) showed an effect of 50% or more. The full list was thinned out, with strong results kept by preference.

What follows are compounds tested on Plasmodium berghei (assay: Screen against P. berghei liver stage (PbLuc), transformed with Luciferase, at 10uM). Details: tested at 10 uM.
Type: functional, HepG2
Cc1noc(CN(C)C(=O)c2n[nH]c(N)c2-c2ccccc2)n1 showed an INHIBITION of 1.98%.
With Cc1ccc(CN2CC[C@@]3(O)CCN(S(=O)(=O)N(C)C)C[C@H]3C2)cc1C the INHIBITION was -4.95%.
Cc1nn(CC(C)C)c(N(C)C)c1CNCCC(=O)NC(C)C was tested, and the INHIBITION was 13%.
For CCN(C)S(=O)(=O)N(Cc1cscn1)c1ccccc1, the INHIBITION was 66.4%.
Compound CCOC(=O)NCCC(=O)NCc1ccc(Oc2ccc(F)cc2)nc1 has an INHIBITION of 61.5%.
CC(NC(=O)Cn1ccc(=O)n(C)c1=O)c1cc(F)ccc1F (stereo not drawn) gave an INHIBITION of -35.7%.
In the case of O=C(NCC1CCN(CCc2ccccc2)C1)NCC1(O)CCC1 (stereo not drawn), the INHIBITION was 53.8%.
In the case of CS(=O)(=O)NCc1ncn2c1CN(CCN1CCCC1)CCC2, the INHIBITION was 31.1%.
In the case of CC1CC(=O)c2cc(C(=O)N3CCc4ccccc4C3)c(=O)[nH]c2C1 (stereo not drawn), the INHIBITION was 10.9%.
Compound O=C(CCn1cncn1)N1C[C@@H]2CC[C@H]1CN(Cc1ccncc1)C2 has an INHIBITION of 22.4%.
Compound CC(C)OCCN1CCN(C(C)c2nc(C3CC3)no2)CC1 (stereo not drawn) has an INHIBITION of 33.6%.
Cn1cc(CNC2CCCOc3c2ccc2ccccc32)cn1 (stereo not drawn) gave an INHIBITION of -28.7%.
Compound Cn1c2c(c(=O)n1C)CN(C(=O)c1cccc(F)c1)CCC2 has an INHIBITION of 46.6%.
For CCOc1cc(Cl)c(CN2CCC3(CCCNC3=O)C2)cc1OC (stereo not drawn), the INHIBITION was 9.41%.
COCC(=O)N1CCCCC1c1nc(C)c2c(n1)N(CC1CC1)C(=O)C2 (stereo not drawn) was tested, and the INHIBITION was 23%.
Cc1c(CN2CCCC(C(=O)c3ccc(C(C)(C)C)cc3)C2)cnn1C (stereo not drawn) was tested, and the INHIBITION was 89.4%.
N#Cc1ccccc1OCCN1CCCCC1Cn1cncn1 (stereo not drawn) was tested, and the INHIBITION was 6.56%.
Cc1cc(C)nc(NC(=O)C(C)Oc2ccc3c(c2)OCO3)n1 (stereo not drawn) gave an INHIBITION of 48.5%.
O=C(NCCN1CCC(c2cccs2)CC1)Nc1cccs1 was tested, and the INHIBITION was 9.54%.
With Cc1ccc(-c2cccc(-c3ccn(CCN4CCCC4)n3)c2)nn1 the INHIBITION was 46.8%.
Work on CCN1CC(COc2ccc(OC)cc2)Oc2ccncc2S1(=O)=O (stereo not drawn) yielded an INHIBITION of -10.3%.
In the case of CC(C)C(=O)N1CC2(CCN(CC(C)(C)C)CC2)C1, the INHIBITION was 1.34%.
With CC(C)C(C)NC(=O)c1cc(Br)c2c(c1)OCCO2 (stereo not drawn) the INHIBITION was 23.5%.
Cc1ccc(NC(=O)Nc2c(O)c3ccccc3oc2=O)cc1C gave an INHIBITION of -43.7%.
For Cc1nnc([C@@]23CCO[C@@H]2CCN(S(=O)(=O)c2ccccc2)C3)o1, the INHIBITION was 61.1%.
Work on c1cncc(C2COC3(CCN(Cc4cccs4)CC3)C2)c1 (stereo not drawn) yielded an INHIBITION of 0.618%.
c1ncn(Cc2cn3c(n2)CN(CC2CCCC2)CC3)n1 showed an INHIBITION of -16.9%.
In the case of CCN1CCCC1CNCc1cc2cc(C)c(C)cc2[nH]c1=O (stereo not drawn), the INHIBITION was -29.9%.
N#Cc1cn(C2CC2)c(=O)n(CC(O)c2ccc(F)cc2)c1=O (stereo not drawn) showed an INHIBITION of 35.85%.
Work on O=C(c1ccc(Cl)o1)N1CCCC1c1nnc2n1CCCCC2 (stereo not drawn) yielded an INHIBITION of 29.8%.
CC(=O)c1cccc(OCC(=O)NS(=O)(=O)c2cccs2)c1 gave an INHIBITION of 2.97%.
Work on Cc1nnc(CN(Cc2cccc3c2OCO3)CC2CCCO2)n1C (stereo not drawn) yielded an INHIBITION of -31.5%.
With Cc1nn(C)c2nc(N3CCCC3c3nccs3)sc12 (stereo not drawn) the INHIBITION was 49.9%.
Compound N#Cc1cccc(CS(=O)(=O)NC(Cc2ccccc2)C(N)=O)c1 (stereo not drawn) has an INHIBITION of 58.1%.
Compound Clc1ccccc1C1(c2ccnc(-c3ccncc3)n2)CCNCC1 has an INHIBITION of 55.1%.
Compound c1ccc2oc(CCCN3CCCC3c3noc(C4CC4)n3)nc2c1 (stereo not drawn) has an INHIBITION of 9.54%.
In the case of O=C(NCCNS(=O)(=O)C1CCCCC1)c1ccccc1, the INHIBITION was 15.4%.
Work on CCSCCC(C)N(C)C(=O)c1ccc2nncn2c1 (stereo not drawn) yielded an INHIBITION of 34.7%.
CN(Cc1ccc(C2CC(=O)Nc3n[nH]cc32)o1)S(C)(=O)=O (stereo not drawn) gave an INHIBITION of -38.1%.
CCC(c1ccccc1)S(=O)(=O)CCO (stereo not drawn) showed an INHIBITION of 61.8%.
Compound Cc1noc(CN2CCC(c3ccnn3CCO)CC2)n1 has an INHIBITION of 49.6%.
In the case of CC(c1ccc2c(c1)OCO2)n1cc2nc(N(C)C)[nH]cc-2c1=O (stereo not drawn), the INHIBITION was 39.3%.
Compound Clc1ccccc1C1(c2ccnc(C3CCCC3)n2)CCNCC1 has an INHIBITION of 94.4%.
Work on O=C(NCCn1ccc(-c2ccccn2)n1)c1ccncc1 yielded an INHIBITION of 31.2%.
Compound Cc1cc(CN2CC[C@H]3C[C@H](C(=O)N4CCC(C)CC4)O[C@H]3C2)no1 has an INHIBITION of 34.7%.
CS(=O)(=O)N1CCOCC2(CN(Cc3nccs3)CCO2)C1 (stereo not drawn) showed an INHIBITION of 45.2%.
For Cc1cccc(CN2C[C@@H]3CN(C(=O)C4CC=CC4)C[C@@H]3C2=O)n1, the INHIBITION was 14.9%.
NC(=O)CN1CCC(C(=O)NCCc2nc(-c3ccccc3)cs2)CC1 showed an INHIBITION of -53.6%.
With CC(=O)N1CCCC2(CN(Cc3ccc(F)cc3)CCO2)C1 (stereo not drawn) the INHIBITION was -0.813%.
With O=C(CCOc1ccc(Cl)cc1)NCCCn1cccn1 the INHIBITION was 48.8%.
With CCCc1nc(N2CCCC(C)C2)c2c(n1)c(C)nn2CC (stereo not drawn) the INHIBITION was 66.5%.
Cc1ccc2c(c1)Oc1ncccc1C(=O)N2 gave an INHIBITION of 48.2%.
With Cc1c(C(C)NC(=O)C2CCCCC2)cnn1C (stereo not drawn) the INHIBITION was 8.12%.
For COc1ccc(Cl)cc1CS(=O)(=O)Cc1nc(C2CC2)no1, the INHIBITION was -3.96%.
For CCOC(C)c1noc(CN2CCN(c3nnc(C)s3)CC2)n1 (stereo not drawn), the INHIBITION was 65.8%.
For Cc1cc(N2CCCC(c3n[nH]c4ncccc34)C2)ncn1 (stereo not drawn), the INHIBITION was 26.3%.
CCn1cc(CN2CCCC(c3[nH]ncc3-c3ccc(C)cc3)C2)cn1 (stereo not drawn) showed an INHIBITION of 70.9%.
With Cn1ccnc1SCC(=O)NCc1ccc2c(c1)CCC(=O)N2 the INHIBITION was 34.2%.
With CC(C)c1nccc(C2(c3ccccc3Cl)CCNCC2)n1 the INHIBITION was 20.2%.
O=C(c1cc(C2CC2)on1)N1CCCC(n2cccn2)C1 (stereo not drawn) showed an INHIBITION of 27.65%.
With O=C1N(Cc2ccc(F)c(F)c2)CCCC1(O)CNCC1CCCCC1 (stereo not drawn) the INHIBITION was 68.8%.
With Cc1cc(CN2CCOC(CNc3cccnn3)C2)no1 (stereo not drawn) the INHIBITION was 7.12%.
CCc1nc(CN2CCCN(c3nc4ccccc4o3)CC2)no1 showed an INHIBITION of -8.19%.
In the case of CCN(CC)CCNC(=O)CCc1c(C)nn(-c2ccccc2Cl)c1C, the INHIBITION was 48%.
In the case of c1cnn(CCNCc2cnc(N3CCCC3)nc2)c1, the INHIBITION was -1.04%.
COc1ccccc1C(=O)NCC(c1cccn1C)N1CCOCC1 (stereo not drawn) showed an INHIBITION of 44.9%.
With CNC(=O)c1cn2cc(-c3ccccc3Cl)n(CC=C(C)C)c(=O)c2n1 the INHIBITION was 61.9%.
CC(c1nc(C2CC2)no1)N(C)Cc1ccc2c(c1)OCCO2 (stereo not drawn) was tested, and the INHIBITION was 12.3%.
COc1ccnc(N2CCC(=O)N(CC3CC3)C(C(C)C)C2)n1 (stereo not drawn) gave an INHIBITION of 50.3%.
Compound CCS(=O)(=O)N1CCc2onc(COc3ccccn3)c2C1 has an INHIBITION of 3.88%.
CCc1cccc(CC(=O)NC2CCN(C(=O)NC(C)(C)C)CC2)c1 gave an INHIBITION of 12.6%.
Compound CC(=O)N1CCN(C(=O)CN(C)c2ccc(Cl)cn2)CC1 has an INHIBITION of 25%.
CCn1nc(C)c(CN2CCC(c3ccc(C(=O)O)cc3)C2)c1C (stereo not drawn) showed an INHIBITION of 27.9%.
Work on COc1ccc(C)cc1C(C)NCc1cnnn1C (stereo not drawn) yielded an INHIBITION of 0.818%.
Compound Cc1ccc(CN2CCC3(CC2)NC(=O)CC3c2ccncc2)cc1C (stereo not drawn) has an INHIBITION of 16.6%.
For Cc1cnn(CC2CCCCN2CC(=O)Nc2cccnc2)c1 (stereo not drawn), the INHIBITION was 33.4%.
For Cc1nc(CN(C)C2CCN(CCCOc3ccccc3)C2)no1 (stereo not drawn), the INHIBITION was 31.9%.
In the case of CN(CCc1ccncc1)CCc1nccs1, the INHIBITION was 79.5%.
For CSc1nc(N)c2c(n1)N=C1COC(=O)C1C2c1cccc(Cl)c1 (stereo not drawn), the INHIBITION was 15.9%.
COc1cccc(C2CC(=O)Nc3nc(N4CCOCC4)sc32)c1OC (stereo not drawn) gave an INHIBITION of 13.4%.
CCN(Cc1nc2c(cnn2C)c(=O)[nH]1)Cc1cccs1 showed an INHIBITION of 44.6%.
Cc1noc(C)c1CN1CCc2ncc(CN(C)C)n2CC1 gave an INHIBITION of 57.1%.
In the case of Cn1ncc2c1NC(=O)CC2c1ccc(F)cc1 (stereo not drawn), the INHIBITION was 3.46%.
Work on COc1ccc(O)c(C(=O)NCC2CCCN(C3CCOCC3)C2)c1 (stereo not drawn) yielded an INHIBITION of 14.3%.
For COC(=O)C(NC(=O)c1cc(F)cc(F)c1)c1cccnc1 (stereo not drawn), the INHIBITION was 55.4%.
Cc1nn(CCC(=O)N2CCCC(OCc3cccnc3)C2)c(C)c1C (stereo not drawn) showed an INHIBITION of 41.2%.
In the case of COc1ccc(C(=O)c2cnc(C(C)C)n2C)cc1, the INHIBITION was 33.9%.
Work on CCC[C@@H]1CN(C(=O)c2cc3ccccc3s2)C[C@H]1NS(C)(=O)=O yielded an INHIBITION of 20.1%.
CCO[C@H]1CO[C@@]2(CCCN(S(=O)(=O)c3ccccc3)C2)C1 gave an INHIBITION of 23.9%.
Work on COc1cc(-c2cccc3c2OC(CN)C3)cc(OC)c1OC (stereo not drawn) yielded an INHIBITION of 48%.
For CC1CCN(CCCNC(=O)Nc2cc3c(cc2Br)OCCO3)CC1, the INHIBITION was 63.3%.
Compound c1cn2c(n1)CN(CC1CC1)CC(CN1CCOCC1)C2 (stereo not drawn) has an INHIBITION of 42.1%.
In the case of CC(C)CCN1CCN(C(=O)c2c[nH]nn2)CC1, the INHIBITION was -0.275%.
With Cc1cccc(N2CCN(C(=O)CCc3ccsc3)C(C)C2)n1 (stereo not drawn) the INHIBITION was -16.8%.
For CCOCc1ccc(NC(=O)N2CCCC2c2nncn2C)cc1 (stereo not drawn), the INHIBITION was 43.7%.
Work on CC(C)CN1CCN(C(=O)CCn2cccn2)CC1 yielded an INHIBITION of 2.4%.
For Cn1ccnc1COc1ccc(CN2CCC(C(N)=O)CC2)cc1, the INHIBITION was -14.7%.
For CCc1nnc2n1CCN(CC(=O)Nc1cc(C)nn1C)C2, the INHIBITION was 45.6%.
O=C(c1cnccn1)N1CCn2cnc(COCC3CC3)c2C1 showed an INHIBITION of 60.1%.
In the case of Cc1ccsc1-c1cccc(-c2ccn(CC3CCNC3)n2)c1 (stereo not drawn), the INHIBITION was 72.6%.
Compound CCN(CC(O)c1ccc(C)cc1)C(=O)NC(C)C (stereo not drawn) has an INHIBITION of 17.8%.
In the case of CCn1nc(C)c2nc(C)nc(N(C)Cc3ccco3)c21, the INHIBITION was 43.3%.
Compound Cc1ccc(NC(=O)NCC2(O)CCCC2)cc1C has an INHIBITION of -108%.
CC(=O)NC[C@]1(O)CCN(C(=O)c2ccc(C)c(F)c2)C[C@H]1O was tested, and the INHIBITION was -7.79%.
In the case of Cc1cccc(C2(CNC(C)c3nnc(C)o3)CCCC2)c1 (stereo not drawn), the INHIBITION was -10.2%.
Work on COCCNC(=O)c1cc(C2CC2)nc2onc(C3CCNC3)c12 (stereo not drawn) yielded an INHIBITION of 25.1%.
Cn1cc(-c2cnc(-c3ccnn3C)nc2)cc1C(=O)N1CCCC1 was tested, and the INHIBITION was -4.26%.
O=C(NCC(=O)N1CC2(CCCC2)c2c(F)cccc21)C1CC1 gave an INHIBITION of 40.5%.
